Here are results for five compounds from PubChem BioAssay (NCI).

Some test systems named below: NCI-H23 lung; NCI-H226 lung; NCI-H322M lung; HOP-62 NSCLC; NCI-H460 lung; HOP-92 NSCLC; NCI-H522 lung; A549/ATCC NSCLC; 786-0 renal.
Common to all, as to assay: NCI-60 one-dose screen, 48 h (100 = growth as untreated, 0 = no growth, -100 = all killed)
Holding throughout (details): 10 µM unless noted

Compounds without any hit were thinned out: in the full panel of roughly 83,000, 20% have a hit.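 In brief: 96-well plates, 48 h treatment, single concentration, percent growth endpoint.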 Values without a mark were called inactive. The source made the active and inactive calls. The calls were made as follows: active = growth percent below 10; inactive = the rest.

`N#Cc1cccc(-c2nc3ccccn3c2NCCN2CCOCC2)c1`: the growth is 98.6% with NCI-H23 lung; 93.6% with NCI-H226 lung; 87.1% in the test on NCI-H322M lung; 72.5% in the test on HOP-62 NSCLC; 98.8% in the test on NCI-H460 lung; 93% in the test with HOP-92 NSCLC. Also, the growth with NCI-H522 lung was 85.8%; in the test with A549/ATCC NSCLC, 90.4%; in the test on 786-0 renal it was 96.1%.
Regarding `CC(C)OC(=O)OCOP(=O)(OCOC(=O)OC(C)C)C1CCCN(O)C1=O` (stereo not given), the growth is 69.6% in the test on NCI-H23 lung; 56.1% in the test with NCI-H226 lung; 32.8% with NCI-H322M lung; 13.3% with HOP-62 NSCLC; 17% in the test with NCI-H460 lung; 41.7% with HOP-92 NSCLC. In addition, the growth in the test with NCI-H522 lung is -6.81% (active); with A549/ATCC NSCLC, 22.1%; with 786-0 renal, 17.6%.
Turning to `CC(=O)Nc1ccc2c(c1)Cc1c(F)cccc1-2`, the growth is 94.9% with NCI-H23 lung; 89.4% in the test with NCI-H226 lung; 112% in the test on NCI-H322M lung; 116% with HOP-62 NSCLC; 92.2% in the test on NCI-H460 lung; 89% with HOP-92 NSCLC. Also, the growth in the test with NCI-H522 lung is 89%; in the test with A549/ATCC NSCLC, 92%; in the test on 786-0 renal, 115%.
As for `COc1cc(C(=O)/C=C/c2c(-c3ccc(F)cc3)nc3ncccn23)cc(OC)c1OC`, the growth was 39.3% in the test on NCI-H23 lung; 63.4% in the test on NCI-H226 lung; 69.9% in the test on NCI-H322M lung; 68.1% in the test with HOP-62 NSCLC; 21.6% with NCI-H460 lung; 23.6% in the test on HOP-92 NSCLC. The growth is -0.92% (active) in the test on NCI-H522 lung, 61.1% in the test with A549/ATCC NSCLC and 70.7% in the test with 786-0 renal.
Take `Cc1cc(-c2ccccc2)cc(SC#N)[n+]1[O-]`: the growth was 55.9% in the test with NCI-H23 lung; 69.4% in the test on NCI-H226 lung; 50.5% in the test on NCI-H322M lung; 40.2% in the test on HOP-62 NSCLC; 19% with NCI-H460 lung; 82.2% in the test with HOP-92 NSCLC. For the same compound, the growth with NCI-H522 lung is 39.2%; in the test with A549/ATCC NSCLC, 33.7%; with 786-0 renal it was 41.1%.
